Source: PubChem BioAssay
Bfl-1 A1 inh – caspase 3/7 activation in MEF A1-2A-BIM cells, primary screen, A1 inhibitor project, cell-based, luminescence, HTS; Caspase-Glo 3/7 luminescence, 3 h; percent of clofoctol response, vehicle zero; caspase activation, % (test concentration not listed); 330,000 compounds, 0.066% hits; AID 2462, 2010;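 active means over half of replicate activation scores above 10%, or exactly half above 10 with the replicate mean above 10; inconclusive means replicate mean below 10 yet half the replicates above 10; inactive means over half of replicates below 10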
dFosB act – activators of delta FosB homodimer, primary screen, biochemical, fluorescence polarization, TAMRA-CDK5 oligo, single point | Protein FosB (Mus musculus), P13346 | purified delta FosB; percent of positive-control signal above neutral wells | activation, % at 25 µM | 340,000 compounds, 0.99% hits | AID 493131, 2011;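 active means mean activation above about 17%, with every replicate also reaching it, limit read from the data, passing the limit was not always enough; inconclusive means only one of the two conditions met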
Vif imaging – HIV Vif self-association inhibitors, primary screen, imaging, HEK293T, single point. HEK293T cells, Vif self-association by quenched fluorescence, 24 h. inhibition, % at 7.49 µM. 340,000 compounds, 0.35% hits. AID 602346, 2012; in the data active means inhibition above about 50%, passing the limit was not always enough; inconclusive means no clear call, values can overlap the other calls; inactive means below about 31%
INS-1E GSIS act – GLuc luminescence reporter in INS-1E cells, primary screen for activators of glucose-dependent secretion of insulin; INS-1E GLuc reporter insulin secretion, 2-3 h; activation, % at 16.6 µM; 370,000 compounds, 0.61% hits; AID 743287, 2014;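 active means lowest replicate activation of at least 40%, so every replicate reaches that level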;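 further: 0% = median of neutral control wells and 100% = median of IBMX positive control wells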
Neddyl block – inhibitors of cullin neddylation, primary screen, biochemical, TR-FRET, uHTS, NAE and Ubc12; inhibition, % at 25 µM; 360,000 compounds, 0.58% hits; in the data active means inhibition above about 36%
Target sequence (P61081 whole entry, looked up): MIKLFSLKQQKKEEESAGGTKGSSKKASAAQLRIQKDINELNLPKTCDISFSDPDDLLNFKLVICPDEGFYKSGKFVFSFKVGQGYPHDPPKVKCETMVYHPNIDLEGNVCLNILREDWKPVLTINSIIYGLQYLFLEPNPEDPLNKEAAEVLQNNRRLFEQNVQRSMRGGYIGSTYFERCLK
Target sequence (Q13564 whole entry, looked up): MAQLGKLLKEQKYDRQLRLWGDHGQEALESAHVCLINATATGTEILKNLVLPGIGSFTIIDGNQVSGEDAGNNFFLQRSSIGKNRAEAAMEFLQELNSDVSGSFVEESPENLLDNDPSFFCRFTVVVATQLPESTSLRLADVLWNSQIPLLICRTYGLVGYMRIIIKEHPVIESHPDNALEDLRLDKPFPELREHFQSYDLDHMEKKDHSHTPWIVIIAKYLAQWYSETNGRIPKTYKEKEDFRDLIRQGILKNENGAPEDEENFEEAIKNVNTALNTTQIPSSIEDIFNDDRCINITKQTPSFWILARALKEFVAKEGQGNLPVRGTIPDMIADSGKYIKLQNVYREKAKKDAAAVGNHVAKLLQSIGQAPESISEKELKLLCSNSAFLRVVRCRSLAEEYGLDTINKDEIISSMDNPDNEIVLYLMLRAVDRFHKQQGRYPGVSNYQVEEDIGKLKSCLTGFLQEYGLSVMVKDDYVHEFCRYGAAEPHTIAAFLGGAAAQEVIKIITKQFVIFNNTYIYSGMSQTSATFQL
Numbers without * were called inactive. An excerpt weighted towards active compounds, which were near 1.9% of everything screened.

Results for COc1ccc([N+](=O)[O-])c2c(=O)ccoc12 ?
Bfl-1 A1 inh: 0.2; dFosB act: -2.8; Vif imaging: 2.4; INS-1E GSIS act: 41.0*; Neddyl block: -11.1

How did Cc1cc(C(F)(F)F)n2nc(-c3cnn(C)c3C(F)(F)F)cc2n1 do in these assays?
Bfl-1 A1 inh: -0.3; dFosB act: -6.5; Vif imaging: 67.6*; Neddyl block: -0.3

What do the screens show for `Cc1ccc(S(=O)(=O)NCC(c2cccnc2)N2CCN(Cc3ccccc3)CC2)cc1` (stereo not drawn)?
Bfl-1 A1 inh: 0.3; dFosB act: -2.5; Vif imaging: -2.7; INS-1E GSIS act: 25.3; Neddyl block: -1.5

What do the screens show for `Cn1c2ccccc2c2cc(/C=N/NC(=O)c3cc(O)ccc3O)ccc21`?
Bfl-1 A1 inh: -0.6; dFosB act: -9.7; Vif imaging: 4.6; INS-1E GSIS act: -7.3; Neddyl block: 51.5*

What do the screens show for `CC1(C)CC(=O)C2=C(C1)c1c(ccc3ccccc13)NC2c1ccc(OCC(=O)O)cc1` (stereo not drawn)?
Bfl-1 A1 inh: -0.1; dFosB act: -4.1; Vif imaging: -0.2; INS-1E GSIS act: 0.6

How did COc1cccc(C(=O)Nc2ccc3c(c2)C(=O)N(C)C[C@H](OC)[C@H](C)CN(C(=O)C2CCCC2)[C@@H](C)CO3)c1 do in these assays?
INS-1E GSIS act: -37.4

What do the screens show for `CCCCCn1c(N(C)Cc2ccccc2)nc2c1c(=O)[nH]c(=O)n2C`?
Bfl-1 A1 inh: -0.3; dFosB act: -2.3; Vif imaging: -3.7; INS-1E GSIS act: 40.4*; Neddyl block: 2.8

Results for CCn1c(O)c(/C=N/N=C/c2ccc(OC)cc2)c2cc(C3=NNC(=O)CC3)ccc21 ?
Bfl-1 A1 inh: 0.8; dFosB act: -3.8; Vif imaging: inactive; INS-1E GSIS act: 65.0*; Neddyl block: -40.7

What do the screens show for `C[C@H]1CCCCO[C@@H](CN(C)CC2CCCCC2)[C@@H](C)CN([C@@H](C)CO)C(=O)c2cc(NC(=O)c3ccncc3)ccc2O1`?
INS-1E GSIS act: 1.4

What do the screens show for `OCCN=C1CCCc2c1[nH]c1ccc(Cl)cc21`?
Bfl-1 A1 inh: 1.1; dFosB act: -10.1; Vif imaging: -0.7; INS-1E GSIS act: 10.4; Neddyl block: 33.5

Results for Cc1nn(-c2ccccc2)c(C)c1/C=N/NC(=O)CSc1nc2ccccc2c(=O)n1-c1ccc(Br)cc1 ?
Bfl-1 A1 inh: 7.1*; dFosB act: -3.0; Neddyl block: 3.4

How did Cc1ccc(S(=O)(=O)Nc2c(NC3CCCCC3)c3ccccc3oc2=O)cc1 do in these assays?
Bfl-1 A1 inh: -0.8; dFosB act: -19.0; Vif imaging: 5.7; INS-1E GSIS act: -23.1; Neddyl block: 37.6

What do the screens show for `O=C(CCc1nnc(COc2ccccc2)o1)NCCc1cccs1`?
Bfl-1 A1 inh: 0.2; dFosB act: -5.0; INS-1E GSIS act: -0.9; Neddyl block: 5.0

What do the screens show for `CO[C@@H]1CN(C)C(=O)c2cc(NC(=O)NC(C)C)ccc2OC[C@@H](C)NC[C@@H]1C`?
INS-1E GSIS act: 8.4

How did O=C(NCC1CC1)NC(=O)c1c(F)cccc1Cl do in these assays?
Bfl-1 A1 inh: 0.6; dFosB act: 7.2; Vif imaging: 50.5*; INS-1E GSIS act: 13.8; Neddyl block: -3.4

Results for C[C@@H]1CN([C@@H](C)CO)S(=O)(=O)c2ccc(C#C[C@@H](C)O)cc2O[C@H]1CN(C)C(=O)c1ccccc1 ?
INS-1E GSIS act: 4.5

What do the screens show for `Cc1nc(NC(=O)C(C)Oc2cccc(Cl)c2)sc1C(=O)N(C)C` (stereo not drawn)?
Bfl-1 A1 inh: 0.5; dFosB act: -11.5; Vif imaging: 52.4*; INS-1E GSIS act: -8.8; Neddyl block: 0.0

What do the screens show for `COc1ccc(C(=O)COC(=O)Cn2c(C)csc2=O)c(OC)c1`?
Bfl-1 A1 inh: 0.5; dFosB act: -1.5; Vif imaging: 0.6; INS-1E GSIS act: 34.6; Neddyl block: 0.3

Results for CNc1nc(N)c(C(=O)C(C)(C)C)s1 ?
Bfl-1 A1 inh: 0.6; dFosB act: -11.2; Vif imaging: 3.6; INS-1E GSIS act: 47.0*; Neddyl block: 5.4
